# Results with a measured potency or affinity are listed apart.
# Experiments:
# Klebsiella pneumoniae = conditions: Concentration 32 ug.mL-1;; ASSAY_TEST Inhibition of Bacterial Growth; detection method Absorption (OD600); MEDIA CAMHB; plate type 384well; NBS; CORNING #3640; time 18 hr
# Candida albicans = conditions: Concentration 32 ug.mL-1; ASSAY_TEST Inhibition of Fungal Growth; detection method Absorption (OD530)
# Cryptococcus neoformans = conditions: Concentration 32 ug.mL-1; ASSAY_TEST Inhibition of Fungal Growth; detection method Resazurin; Absorption (OD600-OD570); plate type 384well; NBS; CORNING #3640
SMILES,Inhibition (Klebsiella pneumoniae) [%],Inhibition (Candida albicans) [%],Inhibition (Cryptococcus neoformans) [%]
Cc1ccc(-n2ccn3c(SCC(N)=O)nnc3c2=O)cc1C,20.66,1.07,-10.4
CCOC(=O)c1ccccc1NC(=O)CSc1nnc2ccc(C(=O)Nc3cccc(F)c3)cn12,3.32,0.61,-6.96
Cc1cc(C)cc(NC(=O)Cn2nc3n(C)c(=O)c4c(c(-c5ccccc5)cn4C)n3c2=O)c1,6.43,0.06,-5.54
Cc1cc(Br)ccc1NC(=O)Cn1nc2c(Sc3cccc(F)c3)nccn2c1=O,4.98,6.11,-9.53
COc1ccccc1N1CCN(C(=O)CSc2nnc3c(=O)n(-c4ccccc4)ccn23)CC1,9.27,1.3,-12.92
Cc1cccc(Oc2nccn3c(=O)n(CC(=O)NCCCc4ccccc4)nc23)c1C,15.41,0.59,-6.84
O=C(CSc1nnc2c(=O)n(-c3ccccc3)ccn12)Nc1ccc(F)cc1,3.51,4.29,-7.32
Cc1ccc(NC(=O)Cn2c(=O)c3nnc(C(C)C)n3c3ccccc32)cc1F,13.19,0.6,-30.05
COc1ccc(CN(c2ccc(C(C)C)cc2)S(=O)(=O)c2cccn3cnnc23)cc1,7.8,1.9,-7.62
CCOc1ccc(-n2ccn3c(SCC(=O)Nc4ccc5c(c4)OCCO5)nnc3c2=O)cc1,3.14,6.39,-10.75
COc1cccc(CSc2nnc3c(=O)n(-c4ccccc4OC)ccn23)c1,6.64,1.36,-5.34
Cc1ccc(NC(=O)Cn2nc3ccc(-c4ccccc4)nn3c2=O)cc1,0.91,16.23,-12.72
O=C(Cn1nc2ccc(-c3ccc(Cl)cc3)nn2c1=O)Nc1ccccc1,1.21,1.7,-12.99
CCOC(=O)c1ccc(NC(=O)CSc2nnc3c4cc(-c5ccc(OC)cc5)nn4ccn23)cc1,14.8,-1.16,-22.98
COc1cccc(Sc2nc3ccccc3n3c(=O)n(CC(=O)Nc4ccc(Cl)cc4)nc23)c1,2.35,36.59,-25.56
COc1ccccc1-n1ccn2c(SCC(=O)Nc3ccc4c(c3)OCCO4)nnc2c1=O,16.4,6.52,-7.16
CC(C)c1ccc(N(Cc2cc(F)cc(F)c2)S(=O)(=O)c2cccn3cnnc23)cc1,4.84,0.58,-6.06
COc1ccc(Cl)cc1NC(=O)Cn1nc2ccc(Sc3ccccc3)nn2c1=O,0.86,45.02,-15.66
O=C(CSc1nnc2c3cc(-c4ccc(F)cc4)nn3ccn12)NCc1ccccc1,0.49,0.97,-18.29
CCOc1ccc(-n2ccn3c(SCC(=O)c4c(C)[nH]c5ccccc45)nnc3c2=O)cc1,3.78,2.22,-13.8

SMILES,Inhibition (Klebsiella pneumoniae) [%],Inhibition (Candida albicans) [%],Inhibition (Cryptococcus neoformans) [%]
COc1cc(NC(=O)C(C)Sc2nnc3c(=O)n(-c4ccc(C)c(C)c4)ccn23)cc(OC)c1 (stereo not given),1.23,2.85,-8.2
Cc1ccccc1N1CCN(c2nccn3c(=O)n(CC(=O)NCc4ccc(Cl)cc4)nc23)CC1,7.17,45.71,-4.38
CCc1nnc2c(SCC(=O)Nc3ccc(OC)c(Cl)c3)nc3ccccc3n12,11.84,5.38,-21.55
Cc1cc2nn(CC(=O)NCc3ccccc3)c(=O)n2c(Nc2ccc(C)c(F)c2)n1,12.56,6.49,-3.12
CCCCN(C)c1ccc2nnc(CCc3nc(-c4cccc(Br)c4)no3)n2n1,13.86,15.05,-17.7
CCCCOc1ccc(-c2cc3c4nnc(SCC(=O)Nc5cc(C)ccc5C)n4ccn3n2)cc1,-2.43,5.83,-10.24
Cc1ccc(-c2ccc3nnc(CCC(=O)N4CCN(C(=O)c5ccco5)CC4)n3n2)cc1C,19.25,2.04,-14.25
Cc1cc(C)c(NC(=O)Cn2nc3c(N4CCN(c5ccccc5)CC4)nccn3c2=O)c(C)c1,10.19,11.4,-7.74
CCc1ccc(N(Cc2cc(F)cc(F)c2)S(=O)(=O)c2cccn3c(C)nnc23)cc1,2.59,0.73,-2.77
C=Cc1ccc(CN(c2ccc(C(C)C)cc2)S(=O)(=O)c2cccn3c(C)nnc23)cc1,4.48,1.49,-4.15
COc1ccc(-c2cc3c4nnc(SCC(=O)Nc5cccc(Cl)c5C)n4ccn3n2)cc1,-3.16,6.33,-18.63
Cc1cc(C)c(NC(=O)Cn2nc3ccc(SC4CCCCC4)nn3c2=O)c(C)c1,7.83,19.78,-14.71
Cc1ccc(NC(=O)Cn2nc3c4cc(-c5ccc(C)c(C)c5)nn4ccn3c2=O)c(C)c1,-6.92,-0.38,-15.91
Cc1cc2nn(CC(=O)Nc3cccc(C)c3C)c(=O)n2c(Nc2ccc(F)c(C)c2)n1,8.99,3.16,-7.96
COc1cc(NC(=O)CSc2nnc3c(=O)n(-c4ccccc4)ccn23)cc(OC)c1,17.43,0.46,-23.26
O=C(Cn1nc2ccc(Sc3cccc(F)c3)nn2c1=O)Nc1cccc(Cl)c1,-3.42,11.97,-3.34
CC(C)CCn1c(=O)c2sccc2n2c(=O)n(CCOc3ccccc3)nc12,15.26,12.41,-11.28
CCc1cccc(NC(=O)Cn2nc3c(Sc4ccc(C)cc4C)nccn3c2=O)c1,-3.14,5.97,-23.88
COc1cccc(Oc2nccn3c(=O)n(CC(=O)NCc4cccs4)nc23)c1,11.61,0.8,-9.44
O=C(Cn1nc2c(Oc3ccccc3)nccn2c1=O)Nc1ccc(F)cc1Cl,3.51,0.77,-10.04

SMILES,Inhibition (Klebsiella pneumoniae) [%],Inhibition (Candida albicans) [%],Inhibition (Cryptococcus neoformans) [%]
COc1ccc(N2CCN(C(=O)Cn3nc4c(Oc5ccccc5)nccn4c3=O)CC2)cc1,15.08,1.75,-7.66
COc1ccc(NC(=O)Cn2nc3c(SC4CCCCC4)nccn3c2=O)cc1OC,12.09,-2.05,-22.51
CCCCN(CC)c1ccc2nnc(CCc3nc(-c4ccc5c(c4)OCO5)no3)n2n1,3.82,3.29,-4.25
CCCCOc1ccc(-c2cc3c4nnc(SCC(=O)Nc5c(C)cccc5C)n4ccn3n2)cc1,2.94,28.25,-13.35
CCc1cccc(NC(=O)Cn2nc3ccc(SC4CCCCC4)nn3c2=O)c1,16.99,2.91,-22.11
Cc1ccc(CN(c2ccc3c(c2)OCO3)S(=O)(=O)c2ccc3nnc(C)n3c2)cc1,2.15,2.45,-2.21
Cc1ccccc1CN(c1ccc(C(C)C)cc1)S(=O)(=O)c1cccn2cnnc12,21.6,3.03,-21.28
CSc1cccc(NC(=O)Cn2nc3c(SCc4ccc(Cl)cc4)nccn3c2=O)c1,7.71,19.01,-40.36
COc1ccc(-c2cc3c4nnc(CCC(=O)NCc5ccccc5Cl)n4ccn3n2)cc1,3.58,1.3,-11.66
CCCCc1ccc(NC(=O)CSc2nc3ccccc3n3c(C(C)C)nnc23)cc1,2.68,2.13,-2.44
COc1cccc(Oc2nccn3c(=O)n(CC(=O)Nc4cccc(Br)c4)nc23)c1,6.87,0.25,-8.58
O=C(Cn1nc2nc(Nc3ccc(F)cc3)ccn2c1=O)NCc1ccc(F)cc1Cl,11.65,1.62,-8.71
O=c1n(Cc2cccc(C(F)(F)F)c2)nc2ccc(S(=O)(=O)N3CCCCC3)cn12,10.15,0.06,-10.55
Cc1ccc(NC(=O)Cn2nc3c4cc(-c5ccc(Cl)cc5)nn4ccn3c2=O)cc1F,4.91,-0.67,-19.64
O=C(CSc1nnc2c(=O)n(-c3cccc(F)c3)ccn12)Nc1ccc(Br)cc1F,15.26,5.02,-13.45
Cc1cccc(CN(c2cccc(Cl)c2)S(=O)(=O)c2cccn3c(C)nnc23)c1,-0.09,1.52,-9.64
CCc1nnc2ccc(S(=O)(=O)N(Cc3ccccc3F)c3ccc(OC)cc3)cn12,7.78,3.86,-4.31
COc1ccccc1-n1ccn2c(SCC(=O)Nc3ccc(C)cc3Cl)nnc2c1=O,5.82,3.4,-11.35
COc1cccc(Cn2nc3c(=O)n(-c4cccc(Cl)c4C)ccn3c2=O)c1,-11.12,6.64,-14.85
O=S(=O)(Nc1ccc2c(c1)OCCO2)c1ccc2nncn2c1,12.24,2.83,-7.84

# — ChEMBL document CHEMBL4513146, “CO-ADD screening of Karazin Kharkiv National University (Ukraine) compounds”
